Measurements published in the supplement of paper PMC6555819.

Tests used:
Assay in all cases: PBM binding z-score (relative to random genomic background probes); higher = stronger binding; sequences stand for … in GC…GCGATTGACAGCGTAGAATGAAGG
[1] = system: FXR:RXRa (NR concentration 270 nM, RXRa partner concentration 90 nM)
How it was run: (§1)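 On custom Agilent 4×180K arrays, double-stranded probes with 34-nt variable regions carried direct-repeat seeds, single-nucleotide variants, half-site ablations or random human genomic background. Ligand-free nuclear receptor dimers were applied for 1 h, and binding was read with antibodies against each partner (one per run). Binding z-scores come from regression-normalized fluorescence, with the random background probes as reference.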

[2] = system: LXRa:RXRa (NR concentration 270 nM, RXRa partner concentration 90 nM)
How it was run: as §1

[3] = system: LXRa homodimer (NR concentration 270 nM)
How it was run: as §1

[4] = system: LXRb:RXRa (NR concentration 270 nM, RXRa partner concentration 90 nM)
How it was run: as §1

[5] = system: LXRb homodimer (NR concentration 270 nM)
How it was run: as §1

[6] = system: PPARa:RXRa (NR concentration 270 nM, RXRa partner concentration 90 nM)
How it was run: as §1

[7] = system: PPARg:RXRa (NR concentration 180 nM, RXRa partner concentration 90 nM)
How it was run: as §1

[8] = system: PPARg:RXRa 270nM:90nM, anti-RXR (NR concentration 270 nM, RXRa partner concentration 90 nM)
How it was run: as §1

[9] = system: PPARg:RXRa 30nM:10nM, anti-RXR (NR concentration 30 nM, RXRa partner concentration 10 nM)
How it was run: as §1

[10] = system: PPARg:RXRa 90nM:30nM, anti-RXR (NR concentration 90 nM, RXRa partner concentration 30 nM)
How it was run: as §1

[11] = system: PPARg:RXRa DBDmut IVT, anti-RXR (DBD mutation: RXRa K156A/R161A, NR concentration 270 nM, RXRa partner concentration 90 nM)
How it was run: as §1

[12] = system: PPARg:RXRa IVT, anti-PPARg (NR concentration 270 nM, RXRa partner concentration 90 nM)
How it was run: as §1

[13] = system: PPARg DBDmut:RXRa IVT, anti-PPARg (DBD mutation: PPARg1 K132A/R137A, NR concentration 270 nM, RXRa partner concentration 90 nM)
How it was run: as §1

[14] = system: PPARg DBDmut IVT, anti-PPARg (DBD mutation: PPARg1 K132A/R137A, NR concentration 270 nM)
How it was run: as §1

[15] = system: PPARg homodimer (NR concentration 180 nM)
How it was run: as §1

[16] = system: PXR:RXRa (NR concentration 270 nM, RXRa partner concentration 90 nM)
How it was run: as §1

[17] = system: PXR homodimer (NR concentration 270 nM)
How it was run: as §1

[18] = system: RARa:RXR (NR concentration 270 nM, RXRa partner concentration 90 nM)
How it was run: as §1

[19] = system: RARa homodimer (NR concentration 270 nM)
How it was run: as §1

[20] = system: RARb:RXRa (NR concentration 270 nM, RXRa partner concentration 90 nM)
How it was run: as §1

Sequence | PBM binding z-score [1] | PBM binding z-score [2] | PBM binding z-score [3] | PBM binding z-score [4] | PBM binding z-score [5] | PBM binding z-score [6] | PBM binding z-score [7] | PBM binding z-score [8] | PBM binding z-score [9] | PBM binding z-score [10] | PBM binding z-score [11] | PBM binding z-score [12] | PBM binding z-score [13] | PBM binding z-score [14] | PBM binding z-score [15] | PBM binding z-score [16] | PBM binding z-score [17] | PBM binding z-score [18] | PBM binding z-score [19] | PBM binding z-score [20]
GCGTACGGGTCAAAGGTTATAGCATGAATAGAAT | 7.58 | 5.75 | 0.516 | 5.7 | -0.18 | 6.8 | 10.5 | 8.74 | 8.99 | 9.27 | 2.3 | 4.85 | 0.234 | 2 | 4.07 | 6.11 | 0.08 | 8.62 | 0.0431 | 4.64
TCAAACAGGTGAAGGTAACTCAGGTACGCAGTCG | 1.02 | 1.85 | 0.0857 | 1.22 | -0.218 | 1.61 | 0.959 | 2.43 | 4.26 | 3.48 | 3.03 | 1.6 | 0.098 | 0.184 | 0.662 | 0.812 | 0.0874 | 1.19 | 0.552 | 1.26
CTACCAAGGTGAACCAGGTCGTTGATTACTATTC | 0.862 | 1.52 | -0.0698 | 1.8 | -0.718 | 2.61 | 1.19 | 1.54 | 0.0677 | 0.58 | 2.39 | 3.12 | -0.252 | 0.258 | 1.51 | 1.93 | 0.659 | 2.14 | -0.266 | 1.92
CATACAGGGGCAGCTAGGCCAGAGTAGGGACGGC | -0.362 | -0.459 | -0.661 | -0.557 | -0.608 | -0.483 | 0.23 | -0.457 | -0.311 | -0.744 | -0.41 | 0.399 | -0.422 | -0.72 | -0.555 | -0.802 | -0.878 | -0.828 | 0.188 | 1.17
AATACAGAGTCACTAGGCCAGAGTAGGTACGAAT | -0.115 | -0.0616 | -0.358 | -0.555 | -0.252 | 0.626 | 1.31 | 0.617 | 0.184 | 0.718 | 0.648 | 1.74 | 1.31 | 0.135 | 0.238 | -0.343 | -0.0346 | -0.415 | 0.249 | 0.141
TCTCGGAGGGCACGAAGGTCAGAGCTTTCCAGAG | 1.96 | 2.22 | 0.0808 | 1.7 | -1.18 | 2.96 | 1.3 | 2.4 | 1.73 | 1.99 | 1.9 | 2.51 | -0.633 | -1.03 | 1.08 | 3.25 | 2.26 | 2.88 | -0.387 | 3.92
TCGAGTAGGTTAGCCGGGGCATTCAGCCAACATA | 0.0762 | -0.0841 | -0.659 | 0.0461 | -1.01 | 0.893 | -0.0642 | 0.609 | 0.847 | 0.701 | 1.95 | 1.45 | -0.971 | -1.01 | -0.00962 | 0.241 | -0.374 | 0.484 | -0.48 | 0.608
ATCTCTAGGTAACAAGTTCAGGGAAAGAGAGGAC | 1.08 | 1.19 | 0.665 | 1.09 | 1.23 | 1.97 | 1.74 | 2.3 | 1.06 | 1.99 | 3.5 | 3.06 | 1.15 | 2.01 | 1.61 | 1.74 | 1.82 | 1.32 | 1.58 | 1.69
TCATATAGGTGAAGGTGAAAGTCGAACGATATGA | 0.452 | 0.703 | -0.543 | 0.713 | -0.39 | 3.24 | 5.02 | 5.16 | 4.73 | 4.96 | 6 | 6.13 | 1.24 | 0.938 | 0.35 | 0.448 | 0.0381 | 1.08 | 0.38 | 1.88
CCGAGTAGTTTATGGGGCATTCAGGCAACGGTGA | 0.0687 | -0.0173 | -0.197 | 0.53 | -0.0668 | 0.806 | 0.147 | 0.448 | -0.234 | 0.108 | 1.6 | 1.4 | -0.427 | -0.259 | 0.266 | -0.181 | -0.00127 | -0.101 | -0.193 | 0.282
ATCTCTAGGTGAGACTCAGTTCAGTGAAGAACGC | 0.247 | 0.206 | 0.00794 | 0.271 | 0.0417 | 0.953 | 0.798 | 0.846 | 0.146 | 0.412 | 4.55 | 3.85 | 0.96 | -0.0812 | -0.0769 | 1.31 | 0.653 | 0.361 | 0.0758 | 0.707
CAAACTAGGTCACCGGATGGTCAAAGTCCGCATG | 4.23 | 3.25 | 0.505 | 2.57 | 0.435 | 5.4 | 8.96 | 7.39 | 5.71 | 7.25 | 8.46 | 8.82 | 4.83 | 2.57 | 3.76 | 2.49 | 0.137 | 3.77 | 1.02 | 4.29
CGAACGAGGGCATCAGTTGATAGCAAATGCCGAT | 0.292 | 0.0604 | -0.396 | 0.107 | -0.651 | 1.19 | 1.1 | 0.934 | -0.0649 | 0.293 | 2.85 | 1.94 | -0.013 | -0.142 | -0.115 | 0.166 | 0.152 | 0.224 | -0.261 | 2.03
TCTTGTAGCTCAGCAGGTTAAGAAAGCTGGCCAA | -0.369 | -0.138 | -0.851 | -0.1 | -0.79 | 0.495 | -0.935 | 0.729 | 1.58 | 1.27 | 0.777 | -0.372 | -0.853 | -0.876 | -0.753 | -0.26 | -0.524 | -0.108 | -1.11 | -0.157
